Shown is part of a subset that was picked to be rich in hits.
NS1 function inh: blocks influenza NS1 protein function | Potency, µM (titrated, usually from 46.1 µM) | hit rate 0.4% among 270,000 | AID 2326; calls by dose curve; further: actives are rising curves; nearly all actives have a fitted effect of over 50% in size
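Read-out: OD600 growth recovery of NS1-expressing budding yeast. Cells grown overnight at 30C in -URA glucose medium, washed, resuspended and diluted 1:100 in 2% galactose assay medium, pH 6.0. Same strain lacking NS1 served as positive control.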
Cruzain inh Det: inhibitors of Trypanosoma cruzi cruzain with detergent. P25779. purified cruzain, Z-FR-AMC fluorescence, 0.01% Triton. Potency, µM, most hits filed as inhibitors. hit rate 0.43% among 200,000; further: nearly all actives have a fitted effect of over 40% in size
Target sequence (P25779 123-467 limits assumed): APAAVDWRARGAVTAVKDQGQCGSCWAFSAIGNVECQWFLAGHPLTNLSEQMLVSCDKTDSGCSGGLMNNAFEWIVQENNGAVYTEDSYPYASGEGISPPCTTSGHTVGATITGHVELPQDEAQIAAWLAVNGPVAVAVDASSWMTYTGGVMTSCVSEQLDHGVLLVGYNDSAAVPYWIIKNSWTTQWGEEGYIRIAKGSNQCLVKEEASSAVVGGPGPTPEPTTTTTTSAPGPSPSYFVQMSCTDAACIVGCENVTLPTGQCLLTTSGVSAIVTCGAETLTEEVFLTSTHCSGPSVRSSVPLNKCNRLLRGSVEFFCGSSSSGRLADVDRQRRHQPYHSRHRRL
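Sodium acetate buffer (100 mM, pH 5.5) containing 5 mM DTT and 0.01% Triton X-100 hosted 1.5 nM cruzain and test compound for 15 min at room temperature. Cleavage of 2 uM Z-FR-AMC was then tracked by fluorescence.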
Cruzain inh noDet: inhibitors of Trypanosoma cruzi cruzain without detergent | P25779 | purified cruzain, Z-FR-AMC fluorescence, no detergent | Potency, µM, usual class: inhibitors | hit rate 2.3% among 200,000 | AID 1476; further: nearly all actives have a fitted effect of over 40% in size
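Purified cruzain at 1.5 nM, pre-incubated 15 min with compound at room temperature in 100 mM sodium acetate pH 5.5, 5 mM DTT, 0.00005% Triton X-100. Reaction started with 2 uM Z-FR-AMC; AMC fluorescence increase over 60 s gives rate.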
Numbers stand for hits; - = inactive; ? = inconclusive; . = no result shown. Unless noted, the call rests on the fitted dose curve; in most records, active means well fitted curve in the direction sought with a large enough effect; inconclusive means small, poorly fitted or top-dose-only effect, or another doubt; inactive means no such curve, though single readings can be large; an effect the other way counts as inactive or inconclusive.

SMILES | NS1 function inh | Cruzain inh Det | Cruzain inh noDet
Cc1ccc(C(=O)NN2C(=O)/C(=C/c3cn(C)c4ccccc34)SC2=S)cc1 | - | - | 10µM
O=C1CN(C(=O)COC(=O)c2cccc(OCc3ccccc3)c2)c2ccccc2N1 | - | - | -
CC(=O)c1ccc(NC(=O)c2cc3sccc3n2Cc2ccc(Cl)cc2)cc1 | . | - | ?
CCc1ccc(NC(=O)CC2C(=O)N(c3cccc(C)c3)C(=O)N2Cc2ccco2)cc1 (stereo not given) | . | - | -
Cc1nn(-c2ccccc2)c(/N=C/c2ccc(O)cc2)c1-c1ccccc1 | - | - | -
Cc1ccc(Cl)cc1-n1ncc2c(Nc3cccc(C)c3C)ncnc21 | . | - | -
Cc1cccn2c(=O)c3cc(C(=O)NC4CCCCC4)c(=N)n(Cc4ccc(F)cc4)c3nc12 | - | . | .
CCOc1ccc2nc(N3C(=O)/C(=C/c4ccccc4)NC3=S)sc2c1 | - | - | 13µM
Cc1cc(C(=O)CN2C(=O)NC(c3ccccc3)(c3ccccc3)C2=O)c(C)n1Cc1ccco1 | ? | - | ?
Cc1ccc(NC(=O)Cn2c(=O)n(CCCCC(=O)NCc3ccc4c(c3)OCO4)c(=O)c3ccccc32)cc1 | . | - | -
CCN(CC)c1ccc(/C=c2\sc3nnc(-c4ccccc4Cl)n3c2=O)cc1 | - | - | 12.6µM
N#C/C(=C\c1cn(-c2ccccc2)nc1-c1cc2ccccc2o1)c1nc2ccccc2[nH]1 | - | - | 7.9µM
COc1cc(/C=C(/C#N)c2ccc(C)cc2)ccc1Oc1ccc([N+](=O)[O-])cn1 | - | - | 25µM
CNC(=O)/C(C#N)=C/c1ccc(-c2ccccc2[N+](=O)[O-])o1 | - | . | .
COc1ccc(/C=N/Nc2nc(-c3cccc(S(=O)(=O)N4CCCC4)c3)cs2)c(OC)c1 | ? | - | 7.9µM
O=c1c2[nH]c3ccc(Cl)cc3c2ncn1CCN1CCCCC1 | - | - | -
Cc1onc(-c2ccccc2Cl)c1C(=O)OCC(=O)c1c(N)n(C)c(=O)n(C)c1=O | - | . | .
CNc1oc(-c2ccc(Cl)cc2)nc1P(=O)(c1ccccc1)c1ccccc1 | - | 13µM | ?
O=C(CCc1ccccc1)NCc1ccccn1 | - | - | -
Cc1cc(-c2nnc3sc(-c4ccc(Cl)cc4Cl)nn23)n[nH]1 | - | - | -
CC(C)(C)C(=O)NCCc1nc2ccccc2n1CCCCOc1ccccc1 | . | - | -
O=[N+]([O-])c1ccc(N2CCN(c3nc(-c4ccc(Cl)cc4)cs3)CC2)cc1 | - | - | 13µM
Cc1csc(NC(=O)CSc2nnc(C)s2)n1 | - | - | -
Cc1cc(C(=O)NCC(=O)OCC(=O)Nc2ccc(OC(F)F)cc2)ccc1[N+](=O)[O-] | - | 11µM | 10µM
Cc1noc(C)c1-c1ccc2ncnc(NCc3cccnc3)c2c1 | . | - | -
SMILES | NS1 function inh | Cruzain inh Det | Cruzain inh noDet
O=[N+]([O-])c1ccc(/C=N\N2CCN(c3ccc(Cl)cc3)CC2)cc1 | - | - | 16µM
CN(C)S(=O)(=O)c1cccc(NC(=O)c2cc(-c3cccs3)nc3ccccc23)c1 | - | - | 16µM
COC(=O)c1ccc2c(=O)n(Cc3ccco3)c(SCC(=O)Nc3ccc(C)c(Cl)c3)nc2c1 | - | - | 6.31µM
Cc1nnc(N/N=C\c2ccc(-c3ccccc3[N+](=O)[O-])o2)n1N | - | 14.1µM | 12.6µM
O=C(C1=NN(c2ccccc2)C2C(=O)N(c3ccc(Cl)cc3)C(=O)C12)c1ccccc1 (stereo not given) | - | - | 10µM
Cc1n[nH]c(=S)n1/N=C/c1ccc(-c2ccccc2[N+](=O)[O-])o1 | - | - | -
CN(C)c1ncnc2ccc(-c3ccc4c(c3)OCO4)cc12 | . | - | -
COc1cccc(NC(=O)CSc2nc3ccccc3cc2Cc2ccccc2)c1 | - | - | ?
Cc1ccc(Cn2cc(/C=C(/C#N)C(=O)Nc3cccc(Cl)c3)c3ccccc32)cc1 | . | - | 7.94µM
COc1ccc(C=Nc2c(O)ccc3ccccc23)cc1OC | - | - | -
COc1ccc(/C=C/C(=O)c2ccc(C)s2)cc1 | . | - | -
COc1ccc2c(c1)c1c(c(=O)n(Cc3ccccc3)c(=O)n1Cc1cccc(Cl)c1)n2C | . | - | -
CCOc1cc(/C=C(/C#N)c2nc3ccccc3[nH]2)ccc1Oc1ccc([N+](=O)[O-])cn1 | - | - | -
CCN(Cc1ccccc1)C(=O)Cn1c(=O)n(-c2ccc(F)c(Cl)c2)c(=O)c2sc3ccccc3c21 | . | - | -
Cc1ccc(C(=O)NCC(=O)OCC(=O)Nc2ccc(Cl)cc2C(F)(F)F)cc1C | - | 14µM | ?
COc1cccc(C(=O)Nc2nc(-c3ccc(S(=O)(=O)N4CCOCC4)cc3)cs2)c1 | - | - | ?
C=CCN1C[C@H](C)N([C@H](c2ccc(C(=O)N(CC)CC)cc2)c2cccc(O)c2)C[C@H]1C | . | - | -
Cc1ccc(C)c(Cn2c(=O)n(CCCCC(=O)NCc3ccc4c(c3)OCO4)c(=O)c3ccccc32)c1 | . | - | -
COc1cc([C@@H]2c3cc4c(cc3C(OC3OC5COC(C)OC5C(O)C3O)C3COC(=O)[C@@H]32)OCO4)cc(OC)c1O (stereo not given in full) | . | - | -
CC(=O)Nc1ccc(C2Sc3ccccc3NC3=C2C(=O)c2ccccc23)cc1 (stereo not given) | . | - | -
N#Cc1c(NC(NC(=O)c2ccco2)C(=O)c2ccccc2)sc2c1CCCC2 (stereo not given) | - | - | 25.1µM
N=c1c(C(=O)NCC2CCCO2)cc2c(=O)n3ccccc3nc2n1Cc1ccc(F)cc1 (stereo not given) | - | . | .
CC(C)Oc1ccc2c(=O)c3cc(C(=O)O)ccc3oc2c1 | . | - | -
CCc1ccc(NC(=O)CSC2=Nc3ccccc3C3=NC(CC(=O)NCc4ccc5c(c4)OCO5)C(=O)N23)cc1 (stereo not given) | . | - | -
Cc1cccc(CN(CC(=O)N/N=C/c2ccco2)S(=O)(=O)c2ccc(Cl)cc2)c1 | - | - | -
SMILES | NS1 function inh | Cruzain inh Det | Cruzain inh noDet
Cc1c(CC=C(Cl)Cl)c(=O)[nH]c2c(C)cccc12 | - | - | 2.5µM
CCOc1ccc(S(=O)(=O)c2cn(Cc3ccc(C)cc3)c3ccc(OC)cc3c2=O)cc1 | . | - | -
CCOC(=O)N1CCc2c(sc3c2c(=O)n(-c2ccc(Cl)cc2)c(=O)n3CC(=O)Nc2ccccc2)C1 | . | - | -
CC1=Nc2cc(C(=O)NCc3ccccc3Cl)ccc2Sc2c(C)ccc(C)c21 | . | - | 31.6µM
CCOC(=O)c1c(-c2ccc(C)cc2)csc1NC(=O)C1CC=CCC1C(=O)O (stereo not given) | - | - | ?
CC1C(=O)OC2CC34C5CC(C(C)(C)C)C36C(OC(=O)C6O)OC4(C(=O)O5)C21O (stereo not given) | . | - | -
Cc1ccc(Cl)cc1 | . | - | -
CC(=O)[C@@]1(O)CC[C@H]2C3CCC4=CC(=O)CC[C@]4(C)C3CC[C@@]21C (stereo not given in full) | - | - | -
COc1cccc(Nc2nc(-c3sc(C)nc3C)cs2)c1 | - | . | .

Screening results from PubChem BioAssay.
